From PubChem BioAssay AID449768 (Vanderbilt High Throughput Screening Facility, 2010)
Out of some 110,000 compounds screened, about 1,400 (1.3%) were called active. The full list was thinned out, with actives kept by preference. Unmarked numbers belong to inactive results.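 Rule for the calls: active = Z score or B-score, a plate-position-corrected score, falls beyond the plate's 99.7% confidence bounds, in either direction; inactive = both scores lie inside the 99.7% bounds.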

The compounds below were run against Sodium-dependent dopamine transporter (Homo sapiens) (UniProt Q01959) (assay: modulators of human DAT uptake with cocaine – cell-based, LLC-PK1 hDAT, [14C]-dopamine uptake, MLSMR, cocaine antagonist project, primary screen (AID 449768;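 note: scored against the spread of the other compound wells on the same plate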)). Conditions: LLC-PK1 hDAT cells, [14C]-dopamine uptake with cocaine IC80; at 10 µM; actives deviate in either direction.
Chain of Sodium-dependent dopamine transporter (Homo sapiens) (Q01959 whole entry, looked up): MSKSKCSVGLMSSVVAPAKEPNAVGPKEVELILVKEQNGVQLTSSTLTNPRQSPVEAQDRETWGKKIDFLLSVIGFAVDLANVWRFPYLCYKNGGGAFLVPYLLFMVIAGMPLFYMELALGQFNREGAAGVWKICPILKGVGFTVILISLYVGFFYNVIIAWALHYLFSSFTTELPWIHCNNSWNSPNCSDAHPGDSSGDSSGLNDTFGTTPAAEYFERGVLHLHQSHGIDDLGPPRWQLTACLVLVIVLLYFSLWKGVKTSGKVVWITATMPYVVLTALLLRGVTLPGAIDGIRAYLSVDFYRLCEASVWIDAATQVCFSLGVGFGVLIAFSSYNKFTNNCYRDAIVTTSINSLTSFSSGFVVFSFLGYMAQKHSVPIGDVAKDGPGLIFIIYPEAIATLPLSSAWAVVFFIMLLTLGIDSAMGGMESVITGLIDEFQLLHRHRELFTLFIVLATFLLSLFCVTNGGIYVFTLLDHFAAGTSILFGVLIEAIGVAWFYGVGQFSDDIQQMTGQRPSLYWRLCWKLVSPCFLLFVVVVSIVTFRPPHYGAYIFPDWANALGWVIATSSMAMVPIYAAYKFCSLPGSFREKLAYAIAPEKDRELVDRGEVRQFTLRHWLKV
With `NCCCC[C@@H]1NC(=O)[C@H](CCC(=O)O)NC(=O)c2cc([N+](=O)[O-])cc(I)c2NCC[C@@H](C(N)=O)NC1=O` the B-score was -0.534.
For `Cc1ccc(OCC(=O)Nc2ccc(-c3nc4ncccc4o3)cc2)cc1`, the B-score was -8.77 (active).
`NC(=O)CC[C@@H]1NC(=O)[C@@H]2CCCN2C(=O)c2cc([N+](=O)[O-])cc(F)c2NCCC[C@@H](C(N)=O)NC1=O` showed a B-score of -0.0519.
Work on `O=C(c1ccccc1)c1cc(-c2ccccn2)c(N2CCOCC2)s1` yielded a B-score of 1.13.
Work on `CCCc1nc2ccccc2c(C(=O)OCc2nnc(-c3cc(OC)c(OC)c(OC)c3)o2)c1CC` yielded a B-score of 0.135.
With `CC(=O)c1ccc(NC(=O)N[C@@H](Cc2ccccc2)C(=O)O)cc1` the B-score was 3.14 (active).
In the case of `O=C(Nc1ccc(S(=O)(=O)N2CCc3ccccc3C2)cc1)c1ccccc1`, the B-score was -0.732.
`CCCOc1ccccc1C1CC(=O)Nc2cc3c(cc21)OCO3` (configuration not stated) showed a B-score of -1.06.
Work on `CCOC(=O)/C=C/CN(C(=O)OC(C)(C)C)S(=O)(=O)N1CC=CC1` yielded a B-score of -1.8e-05.
Work on `COc1ccc(F)cc1S(=O)(=O)Nc1ccc2c(c1)OCO2` yielded a B-score of -0.037.
Compound `CCO[C@@H]1OC(C(=O)NCc2nc3ccccc3[nH]2)=C[C@H](C2CCCCC2)[C@H]1CCCO` has a B-score of 0.35.
Compound `Cc1ccc(/C=N/NC(=O)C2=NNC(c3ccccc3)(c3ccccc3)C2)c(O)c1` has a B-score of -0.164.
Compound `C=CC(COCc1ccccc1)N(Cc1ccccc1)S(=O)(=O)c1ccccc1Br` (configuration not stated) has a B-score of -0.104.
For `Cc1cn(C)c(=O)n(C)c1=O`, the B-score was -1.72.
With `O=C(CC(O)(C(F)(F)F)C(F)(F)F)Nc1ccc(Cl)c(Cl)c1` the B-score was -6.33 (active).
With `Cc1cccc(NC(=O)c2sc3nc4c(c(-c5ccco5)c3c2N)CCC4)c1` the B-score was -8.82 (active).
In the case of `Cc1ccc(/C=N/NC(=O)C(NC(=O)c2ccccc2)c2n[nH]c(=O)c3ccccc23)cc1` (configuration not stated), the B-score was 5.41 (active).
Work on `COC(=O)[C@H](Cc1ccccc1)NC(=O)Nc1ccc(S(N)(=O)=O)cc1` yielded a B-score of 0.0225.
Compound `O=C(O)C1=C[C@H](c2cccs2)C[C@H](OCCCCO)O1` has a B-score of -0.012.
Compound `Cc1ccc(Cn2nnc3c(=O)n(CC(=O)N4CCCCC4)cnc32)cc1` has a B-score of 0.247.
In the case of `CCOC(=O)c1ccc(NC(=O)c2c(N)n(C)c(=O)[nH]c2=O)cc1`, the B-score was -0.175.
Compound `C=CCNC(=O)c1ccc2c3n(nc2c1)-c1ccc(C)cc1CO3` has a B-score of -0.154.
`O=C(Nc1cccc2ccccc12)N1CCN(Cc2ccc3c(c2)OCO3)CC1` was tested, and the B-score was 0.465.
`Cc1nnc(NC(=O)Nc2ccc(Cl)c(Cl)c2)s1` gave a B-score of -0.308.
For `Cc1ccc(OCC(=O)Nc2ccc(-c3nnc(-c4ccco4)o3)cc2)cc1`, the B-score was -0.0188.
`COC(C[C@@H](O)C[C@H](O)[C@H](C)OCc1ccccc1)OC` was tested, and the B-score was 0.0993.
Compound `COc1ccc(C2/C=C\CN(CC(C)C)CC(=O)N2Cc2ccc(F)cc2)cc1` (configuration not stated) has a B-score of -0.0164.
In the case of `CCN(CC)C(=O)CSc1ncnc2c1cnn2-c1ccccc1`, the B-score was 3.2 (active).
With `COc1cc(C2C(C(=O)c3ccc(C)o3)=C(O)C(=O)N2CCc2ccccc2)ccc1O` (configuration not stated) the B-score was -5.4 (active).
Work on `CC(C)NC(=O)NCCCCCCS(C)=O` (configuration not stated) yielded a B-score of 0.321.
For `CCC(=O)NCCc1nc2ccccc2n1CC`, the B-score was -0.73.
`COc1ccc(SCCN2CCN(CC(C)C)CCC2=O)cc1` gave a B-score of -0.972.
`CC(C)CC(CO)N1CCN(C(=O)c2ccc(Cl)cc2Cl)CCC1=O` (configuration not stated) gave a B-score of -0.933.
`O=c1[nH]snc1-c1c(Cl)cccc1Cl` gave a B-score of 1.69.
With `COc1cc2c(cc1OC)CN(C(=O)c1cc(=O)c3ccccc3o1)CC2` the B-score was 3.91 (active).
`CC(C)(C)Oc1ccccc1Nc1nc(NCCO)nc(N2CCCC2)n1` gave a B-score of 1.65.
`CC(=O)c1sc(NC(=O)c2cccc3ccccc23)nc1C` gave a B-score of 1.43.
With `Cc1ccc(-n2c(C)cc(/C=C(\C#N)C(=O)NCC3CCCO3)c2C)cc1` (configuration not stated) the B-score was 3.1 (active).
With `COC(C[C@H](O)CC(=O)COCc1ccccc1)OC` the B-score was -0.106.
For `Nc1nonc1-c1nc2ccccc2n1CCC(=O)O`, the B-score was 0.142.
In the case of `Cn1c(=O)cc(OCCCC(=O)N2CCN(Cc3ccc4c(c3)OCO4)CC2)c2ccccc21`, the B-score was -0.011.
In the case of `COc1ccc(N2C(=O)C3CCCN3C2c2cc(OC)c(OC)cc2OC)cc1` (configuration not stated), the B-score was -1.27.
